In PubChem BioAssay one finds composite z-score and z-score data, which are given here for five molecules.

Assay [1] is described as follows: anti-His antibody binders, primary screen, artefact control for SMM control protein annotation, biochemical, small-molecule microarray, 635 nm fluorescence (AID 1128).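 Also: score merges feature fluorescence with signal-to-noise for each printed compound spot.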 The following applies: anti-His Alexa647 antibody binding, higher = more signal.
In assay [2] the test system is Human papillomavirus type 1a E7 protein (residues 1-88). In words: HPV1a E7 small-molecule binders, primary screen, biochemical, small-molecule microarray, residues 1-88, 635 nm (AID 1129). The following applies: small-molecule microarray binding, fluorescence 635 nm; higher = more signal.
For assay [3], the target named is Focal adhesion kinase 1 (Homo sapiens) (UniProt Q05397). Description: small-molecule microarray binders of FAK, primary screen, biochemical, 635/667 nm fluorescence, BSA, DTT (AID 1130).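 Also: composite of spot emission at 667 nm and signal to noise over triplicate slides.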 The following applies: PTK2 binding, 635 nm fluorescence, higher = more signal.
Assay [4] deals with Fibrinogen (Alexa647-labelled). Description: fibrinogen binders on compound microarrays, profiling panel, artefact control for SMM control-protein annotation, biochemical, small-molecule microarray, 635/667 nm fluorescence (AID 1131).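 Also: z-score merges 667 nm fluorescence with per-spot signal-to-noise over triplicate slides.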 The following applies: fibrinogen-A647 binding fluorescence, higher = more signal.
Assay [5] concerns the target Follistatin (Homo sapiens) (UniProt P19883). In words: follistatin binders on small-molecule microarrays, primary screen, biochemical, small-molecule microarray, 635/667 nm fluorescence (AID 1132). The note with it: FST binding, 635 nm fluorescence, higher = more signal.
The target in assay [6] is Fibroblast growth factor 2 (Homo sapiens) (UniProt P09038). Description: FGF2 binders on small-molecule microarrays, primary screen, biochemical, small-molecule microarray, 635/667 nm fluorescence (AID 1133). The following applies: small-molecule microarray binding, FGF2, fluorescence 635/667; higher = more signal.
Assay [7] in a line: mitochondrial membrane potential change in A549 cells, profiling panel, cell-based, JC-1 fluorescence, basal, 24 h, 100 nL (AID 1138).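 Also: A549 lung adenocarcinoma cells under basal conditions with no added stimulus; test concentration not given here.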 The note with it: higher = more signal.
Assay [8] relates to Lefty1. Description: Lefty1 binders on small-molecule microarrays, primary screen, biochemical, small-molecule microarray, 635/667 nm fluorescence (AID 1139). The note with it: small-molecule microarray binding, fluorescence 635/667; higher = more signal.
Assay [9] deals with wheat germ agglutinin (Triticum aestivum), Alexa647-labelled. Description: wheat germ agglutinin binders on compound microarrays, profiling panel, artefact control for SMM control-protein annotation, biochemical, small-molecule microarray, 635/667 nm fluorescence (AID 1140).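 Also: score merges 667 nm feature emission with signal to noise over triplicate slides.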 The following applies: WGA-A647 binding, 635 nm fluorescence, higher = more signal.
Assay [10] deals with Luciferin 4-monooxygenase (Photinus pyralis) (UniProt P08659). Description: firefly luciferase enzyme inhibitors, primary screen, biochemical, luminescence, purified enzyme, 2006 set (AID 1141).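 Also: cell-free assay with purified firefly luciferase at 100 ng per well in PBS; test concentration not given here.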 The note with it: SteadyGlo luminescence, 30 min, higher = more signal, called active from +8 up or from −8 down.
The subject of assay [11] is Wnt5a (protein binding on small-molecule microarray). In words: Wnt5a binders on small-molecule microarray, primary screen, biophysical, 635/667 nm fluorescence (AID 1142).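 Also: fluorescence read at 667 nm with signal to noise per printed feature.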 The following applies: 635 nm fluorescence, higher = more signal.
Assay [12] can be described thus: cell viability in Huh7 cells, primary screen, cytotoxicity control for HCV replication inhibitor project, CellTiter-Glo luminescence, basal, 48 h (AID 1143).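 Also: Huh7 hepatoma cells carrying a hepatitis C replication reporter with no stimulus; test concentration not given here.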 The note with it: Huh7 HCV replicon, higher = more signal, called active from +8 up or from −8 down.
Assay [13] can be described thus: P. aeruginosa biofilm formation inhibitors, primary screen, PAO1 strain, BacTiter-Glo luminescence, LB-PBS (AID 1144). The note with it: 12 h, higher = more signal.
The nature of assay [14]: CREB reporter modulators without forskolin, primary screen, cell-based, PC12, CRE-LacZ reporter, unstimulated (AID 1145). The note with it: no forskolin, luminescence, 4.5 h, higher = more signal, called active from +8 up or from −8 down.
A short description of assay [15]: CREB reporter modulators under forskolin, primary screen, cell-based, PC12, CRE-LacZ reporter, forskolin-stimulated (AID 1146).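 Also: PC12 cells with 6xCRE LacZ reporter stimulated by forskolin 10 µM; beta-galactosidase reporter signal reflecting CREB driven transcription.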 The note with it: luminescence, 4.5 h, higher = more signal, called active from +8 up or from −8 down.
Assay [16] has as its target Streptavidin (Streptomyces avidinii) (UniProt P22629). Description: streptavidin binders on small-molecule microarray, primary screen, artefact control for SMM compound annotation, biophysical, 635/667 nm fluorescence (AID 1147).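 Also: signal reflects streptavidin binding to arrayed compounds as a control protein.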 The following applies: streptavidin binding, higher = more signal.
Assay [17] in a line: small-molecule binders of probe aInhba, primary screen, biochemical, small-molecule microarray, 635/667 nm fluorescence (AID 1148).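 Also: score merges 667nm spot fluorescence with signal-to-noise for antibody binding to printed compounds.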 The following applies: higher = more signal.
Assay [18] deals with Torsin-1A (Homo sapiens) (UniProt O14656). In words: torsin A binders from cell lysate, primary screen, small-molecule microarray, wild-type, 635/667 nm (AID 1149). The following applies: COS7 hTOR1A-WT lysate, 635 nm fluorescence, higher = more signal.
The target is the same in assay [19]. In words: small-molecule binders of mutant TOR1A in lysate, primary screen, cell lysate, small-molecule microarray, COS7 lysate, 635/667 nm fluorescence (AID 1150).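 Also: score pools 667 nm emission and signal to noise measuring lysate protein binding.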 The note with it: COS7 hTOR1A mutant lysate, 635 nm fluorescence, higher = more signal.
Assay [20] relates to Sonic hedgehog protein (Shh). Description: small-molecule binders of Shh protein, primary screen, biochemical, small-molecule microarray, 635/667 nm fluorescence (AID 1151).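 Also: Shh protein binding to compounds spotted on small-molecule microarray slides; score combines spot fluorescence intensity with signal-to-noise across triplicate slides.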 The following applies: small-molecule microarray binding, 635 nm fluorescence; higher = more signal.

Active and inactive are the calls of the source. Unless noted, no rule for the calls is given here.

Sequence of Luciferin 4-monooxygenase (Photinus pyralis) (P08659 whole entry, looked up): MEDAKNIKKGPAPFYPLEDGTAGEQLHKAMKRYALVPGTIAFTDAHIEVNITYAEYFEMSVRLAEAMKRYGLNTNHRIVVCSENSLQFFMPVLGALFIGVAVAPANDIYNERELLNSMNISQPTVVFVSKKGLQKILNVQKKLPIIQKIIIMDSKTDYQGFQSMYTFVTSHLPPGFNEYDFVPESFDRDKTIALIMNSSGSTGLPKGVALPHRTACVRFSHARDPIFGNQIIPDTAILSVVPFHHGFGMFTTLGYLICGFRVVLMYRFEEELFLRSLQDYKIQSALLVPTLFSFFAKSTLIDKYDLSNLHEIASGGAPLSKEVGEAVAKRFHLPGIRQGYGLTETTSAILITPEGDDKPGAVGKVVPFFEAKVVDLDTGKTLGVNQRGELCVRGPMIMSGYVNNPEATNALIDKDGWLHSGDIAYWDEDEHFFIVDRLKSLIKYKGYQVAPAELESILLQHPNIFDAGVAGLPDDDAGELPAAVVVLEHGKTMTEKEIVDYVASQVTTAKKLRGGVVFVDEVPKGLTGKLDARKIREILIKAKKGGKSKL
Sequence of Streptavidin (Streptomyces avidinii) (P22629 whole entry, looked up): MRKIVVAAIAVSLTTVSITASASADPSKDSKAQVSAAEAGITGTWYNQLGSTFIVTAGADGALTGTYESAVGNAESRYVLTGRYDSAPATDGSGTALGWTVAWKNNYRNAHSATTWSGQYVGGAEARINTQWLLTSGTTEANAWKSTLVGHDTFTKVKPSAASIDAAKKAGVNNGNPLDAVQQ
Sequence of Focal adhesion kinase 1 (Homo sapiens) (Q05397 whole entry, looked up): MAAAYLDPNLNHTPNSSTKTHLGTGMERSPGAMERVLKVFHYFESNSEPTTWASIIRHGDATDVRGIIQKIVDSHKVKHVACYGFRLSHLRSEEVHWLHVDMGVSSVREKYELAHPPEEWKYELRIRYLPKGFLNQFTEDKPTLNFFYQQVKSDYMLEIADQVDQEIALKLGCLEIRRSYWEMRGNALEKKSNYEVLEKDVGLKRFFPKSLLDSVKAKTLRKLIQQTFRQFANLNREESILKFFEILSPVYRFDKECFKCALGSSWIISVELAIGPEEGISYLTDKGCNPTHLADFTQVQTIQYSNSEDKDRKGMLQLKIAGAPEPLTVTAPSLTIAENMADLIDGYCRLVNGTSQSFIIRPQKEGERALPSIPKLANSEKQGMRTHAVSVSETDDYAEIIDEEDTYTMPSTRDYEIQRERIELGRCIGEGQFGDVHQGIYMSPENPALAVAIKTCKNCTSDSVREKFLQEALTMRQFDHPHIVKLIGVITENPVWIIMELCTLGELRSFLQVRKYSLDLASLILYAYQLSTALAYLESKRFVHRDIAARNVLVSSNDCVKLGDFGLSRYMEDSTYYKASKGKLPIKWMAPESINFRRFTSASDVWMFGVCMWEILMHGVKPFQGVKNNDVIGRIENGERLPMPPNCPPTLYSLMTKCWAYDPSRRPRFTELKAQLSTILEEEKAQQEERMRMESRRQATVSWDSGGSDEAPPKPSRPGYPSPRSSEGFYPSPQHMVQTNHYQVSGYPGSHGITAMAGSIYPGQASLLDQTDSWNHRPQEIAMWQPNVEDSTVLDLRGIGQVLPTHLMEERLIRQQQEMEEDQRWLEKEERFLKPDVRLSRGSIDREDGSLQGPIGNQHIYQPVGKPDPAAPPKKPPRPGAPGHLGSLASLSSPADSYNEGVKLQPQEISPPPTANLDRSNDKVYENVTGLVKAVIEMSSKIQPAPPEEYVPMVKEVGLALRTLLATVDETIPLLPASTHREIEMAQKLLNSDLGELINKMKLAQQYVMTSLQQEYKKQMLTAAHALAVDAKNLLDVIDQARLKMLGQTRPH
Sequence of Torsin-1A (Homo sapiens) (O14656 whole entry, looked up): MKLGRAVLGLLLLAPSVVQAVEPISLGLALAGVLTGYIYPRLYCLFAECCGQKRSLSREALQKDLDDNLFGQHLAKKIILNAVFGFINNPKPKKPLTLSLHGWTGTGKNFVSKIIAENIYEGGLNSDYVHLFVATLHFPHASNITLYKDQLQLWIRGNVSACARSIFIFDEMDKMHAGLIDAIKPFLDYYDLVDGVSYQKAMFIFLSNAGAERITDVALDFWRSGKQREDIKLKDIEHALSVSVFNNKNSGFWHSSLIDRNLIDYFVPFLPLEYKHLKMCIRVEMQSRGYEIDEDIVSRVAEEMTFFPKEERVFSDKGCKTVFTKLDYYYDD
Sequence of Fibroblast growth factor 2 (Homo sapiens) (P09038 whole entry, looked up): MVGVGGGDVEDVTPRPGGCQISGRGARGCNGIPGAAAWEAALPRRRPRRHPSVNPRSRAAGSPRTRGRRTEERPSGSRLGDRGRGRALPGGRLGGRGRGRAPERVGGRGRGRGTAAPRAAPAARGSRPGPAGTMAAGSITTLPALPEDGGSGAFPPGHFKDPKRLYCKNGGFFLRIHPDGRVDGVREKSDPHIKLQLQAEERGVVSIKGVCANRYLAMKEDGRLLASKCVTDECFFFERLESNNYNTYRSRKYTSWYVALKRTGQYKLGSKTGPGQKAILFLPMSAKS
Sequence of Follistatin (Homo sapiens) (P19883 whole entry, looked up): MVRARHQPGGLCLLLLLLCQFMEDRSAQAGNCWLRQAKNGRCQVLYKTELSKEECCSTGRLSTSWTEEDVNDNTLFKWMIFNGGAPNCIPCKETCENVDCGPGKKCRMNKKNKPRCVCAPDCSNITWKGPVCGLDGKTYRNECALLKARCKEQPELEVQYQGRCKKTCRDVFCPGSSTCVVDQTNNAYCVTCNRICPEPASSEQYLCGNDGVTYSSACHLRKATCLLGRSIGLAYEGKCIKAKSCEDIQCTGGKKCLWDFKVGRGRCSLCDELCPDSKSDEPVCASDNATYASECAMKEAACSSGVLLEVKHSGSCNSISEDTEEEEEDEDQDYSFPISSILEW

Turning to `CN1C(=O)C2C=CC(C(O)c3ccccc3)N(Nc3ccccc3)C2C1=O` (stereo not given), the composite z-score in assay [1] was 0.75; in assay [2], 0.717; in [3] it was 0.61; in assay [4], -0.022; in assay [5], -1.07; in assay [6], -1.39. For the same molecule, the composite z-score in assay [8] is -0.279; in assay [9], 0.537; in assay [11] it was -0.244; in assay [16], -0.0782; in assay [17], -0.0195; in assay [18], -1.5. Besides, the composite z-score in assay [19] was 0.254; in [20] it was -1.58. The z-score in [7] was -0.419; in assay [10], -0.315 (inactive); in assay [12] it was 0.658 (inactive); in assay [13], -0.231 (inactive); in assay [14], 0.626 (inactive); in assay [15] it was -0.206 (inactive).

`CC(C)(C)OC(=O)CC[C@@]1(C(=O)NCC(O)CO)N=C(c2ccc(OCCCO)cc2)O[C@@H]1c1ccccc1N=[N+]=[N-]` (stereo not given in full): the composite z-score is 2.37 in assay [1]; 0.818 in assay [2]; 0.94 in assay [3]; 0.985 in assay [4]; 1.43 in assay [5]; 0.692 in assay [6]. The composite z-score in [8] is -0.0052; in [9] it was 0.96; in assay [11], 0.849; in assay [16] it was 1.85; in assay [17], 0.289; in assay [18], 1.45. The composite z-score in [19] was 1.76; in assay [20], 0.146. For the same molecule, the z-score in [7] is 1.18; in [10] it was -10.6 (active); in [12], -0.371 (inactive); in assay [13], -1.18 (inactive); in assay [14] it was -0.183 (inactive); in assay [15], -0.173 (inactive).

Take `O=C(NCc1ccc(F)cc1)[C@H]1C[C@H]2C(=O)N[C@@H](Cc3ccccc3)C(=O)N2[C@H]1c1ccc(O)cc1`: the composite z-score in [1] was 1.53; in assay [2], 0.526; in [3] it was 0.063; in assay [4] it was -0.102; in [5] it was 1.38; in [6] it was 1.59. The composite z-score in assay [8] was -0.169; in assay [9] it was -0.262; in assay [11], -0.0011; in assay [16] it was -0.507; in assay [17], -0.206; in assay [18] it was 1.08. Also, the composite z-score came to 1.37 in [19] and 1.1 in [20]. Also, the z-score in assay [7] is 0.574; in assay [10] it was -0.568 (inactive); in [12], -0.411 (inactive); in assay [13] it was 0.506 (inactive); in [14], -0.801 (inactive); in assay [15] it was -0.887 (inactive).

With `O=C1[C@H]2C=C(Br)[C@H](C[C@@H]2c2ccccc2)[C@@]12CO2`, the composite z-score in assay [1] was 0.828; in [2], 0.253; in assay [3], 0.004; in assay [4] it was -0.0786; in assay [5], 1.14; in assay [6], 0.402. The composite z-score was 0.785 in assay [8]; -0.21 in [9]; 0.127 in assay [11]; 0.105 in [16]; 0.0528 in assay [17]; 0.175 in assay [18]. Besides, the composite z-score in [19] is 0.273; in assay [20] it was 0.982. Also, the z-score in [7] was -0.0698; in assay [10], 0.266 (inactive); in assay [12], -0.856 (inactive); in [13], 0.552 (inactive); in assay [14], 1.58 (inactive); in assay [15], 4.2 (inactive).

With `CCCC=C(CCC)[C@@H](NS(=O)(=O)c1cccs1)c1ccc(C(=O)OC)cc1`, the composite z-score in assay [1] is 1.16; in [2] it was 1.17; in assay [3], 0.496; in assay [4] it was 1.02; in assay [5], 0.825; in assay [6], -0.186. The composite z-score was -0.3 in [8]; 1.17 in assay [9]; 0.247 in assay [11]; 1.37 in [16]; 0.16 in assay [17]; -0.0907 in [18]. Further, the composite z-score is 0.647 in assay [19] and -0.168 in assay [20]. Besides, the z-score in [7] is -2.96; in assay [10], 0.917 (inactive); in [12], -3.88 (inactive); in assay [13], 0.276 (inactive); in [14] it was 0.201 (inactive); in assay [15] it was 0.91 (inactive).
